Data published in PubChem BioAssay (NCI).
The panel holds about 83,000 compounds, 20% with a hit somewhere; the sample as a whole holds those more often.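 For each line, cells grew in 96-well plates with the test compound present at a single concentration for 48 hours.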 Values without a mark were called inactive. Activity calls are given as the source filed them. Rule for the calls: active = growth percent below 10; inactive = the rest.

Experiments:
Assay in all cases: NCI-60 one-dose screen, 48 h (100 = growth as untreated, 0 = no growth, -100 = all killed)
NCI-H23 lung = conditions: 10 µM unless noted
NCI-H226 lung = conditions: 10 µM unless noted
NCI-H322M lung = conditions: 10 µM unless noted
HOP-62 NSCLC = conditions: 10 µM unless noted
NCI-H460 lung = conditions: 10 µM unless noted
HOP-92 NSCLC = conditions: 10 µM unless noted
NCI-H522 lung = conditions: 10 µM unless noted
A549/ATCC NSCLC = conditions: 10 µM unless noted
786-0 renal = conditions: 10 µM unless noted
COLO 205 colon = conditions: 10 µM unless noted
DU-145 prostate = conditions: 10 µM unless noted
K-562 leukemia = conditions: 10 µM unless noted
MALME-3M melanoma = conditions: 10 µM unless noted
MDA-MB-231 breast = conditions: 10 µM unless noted
RXF 393 renal = conditions: 10 µM unless noted
SF-268 CNS = conditions: 10 µM unless noted
SF-295 CNS = conditions: 10 µM unless noted
SF-539 CNS = conditions: 10 µM unless noted
UACC-257 melanoma = conditions: 10 µM
M14 melanoma = conditions: 10 µM unless noted

Structure (SMILES)	growth (NCI-H23 lung)	growth (NCI-H226 lung)	growth (NCI-H322M lung)	growth (HOP-62 NSCLC)	growth (NCI-H460 lung)	growth (HOP-92 NSCLC)	growth (NCI-H522 lung)	growth (A549/ATCC NSCLC)	growth (786-0 renal)	growth (COLO 205 colon)	growth (DU-145 prostate)	growth (K-562 leukemia)	growth (MALME-3M melanoma)	growth (MDA-MB-231 breast)	growth (RXF 393 renal)	growth (SF-268 CNS)	growth (SF-295 CNS)	growth (SF-539 CNS)	growth (UACC-257 melanoma)	growth (M14 melanoma)
O=C1[C@H]2Cc3c([nH]c4ccccc34)[C@H](c3ccc(Cl)cc3)N2C(=O)CN1C1CCN(Cc2c(Cl)cccc2Cl)CC1	86.5%	72.5%	96.9%	80.1%	68%	55.1%	75.3%	66.9%	66%	54.8%	76.9%	6.9% (active)	79.6%	72.5%	53.9%	64.2%	86.8%	75.2%	101%	71.5%
Fc1ccccc1/C=C(/C1=NCCN1)n1cnc2ccccc21	96%	83.2%	90%	106%	104%	73.7%	94.3%	107%	99%	123%	97.2%	94.1%	91%	93.4%	84.1%	90.9%	100%	95.6%	96.9%	95.1%
COc1cccc(/C=C/C(=O)c2ccc(NC(=O)COc3cccc4cccnc34)cc2)c1	99.3%	93.9%	95.5%	112%	101%	107%	90.2%	95.2%	96.8%	105%	90.2%	82.1%	108%	98.4%	107%	96.3%	96.6%	101%	103%	104%
IP(CCCCCCCCCCSc1n(Cc2ccc3ccccc3c2)c(-c2ccccc2)c(-c2ccccc2)[n+]1Cc1ccc2ccccc2c1)(c1ccccc1)(c1ccccc1)c1ccccc1	-66.2% (active)	-55.2% (active)	-68.4% (active)	-59.1% (active)	-63.4% (active)	-77.8% (active)	-61.8% (active)	-55% (active)	-56.2% (active)	-55.2% (active)	-69.6% (active)	-46.4% (active)	-70.5% (active)	-63.7% (active)	-35.6% (active)	-54.6% (active)	-77.6% (active)	-66.7% (active)	-55.8% (active)	-61.2% (active)
Cc1nn(-c2ccccc2)c2nc(CCl)[nH]c(=O)c12	98.8%	111%	103%	98.3%	102%	117%	89.8%	97.7%	4.55% (active)	110%	83.6%	19.2%	103%	88.4%	99.2%	106%	109%	36.9%	97.9%	99%
O=C(CN1C(=O)CSC1=O)Nc1ccc(C(=O)/C=C/c2cc3ccccc3nc2Cl)cc1	68.4%	89.1%	96.1%	97.5%	85.7%	94.4%	66.9%	78.2%	73.3%	111%	90.3%	37.2%	91.8%	90.4%	17.6%	78.8%	77%	79.1%	75.3%	83.7%
NC(=O)c1c(NC(=O)c2cccc(OC(F)(F)F)c2)sc2c1CCC(=O)C2	25.8%	80.1%	110%	102%	96.6%	71.6%	20.6%	74.7%	89.4%	85.7%	107%	13.5%	81.3%	63.3%	36.4%	55.7%	46.1%	25.7%	81.8%	37.6%
CCOC(=O)/C(F)=C/C1CC1CCc1cccc(C(F)(F)F)c1 (stereo not given)	101%	102%	106%	98.3%	111%	116%	100%	107%	103%	103%	110%	111%	106%	107%	129%	105%	99.6%	99.4%	111%	98.9%
COc1ccc(/C=N\NC(=O)c2ccc3nc(-c4ccc(Br)cc4)[nH]c3c2)cc1	24.5%	64.3%	66.2%	4.06% (active)	-47.7% (active)	-2.97% (active)	74.6%	23.8%	12.8%	18.4%	16.5%	11.6%	-9.02% (active)	48.6%	-17.7% (active)	8.61% (active)	11%	16.4%	38.7%	24.7%
COc1cc(C(=O)C[n+]2ccc3ccccc3c2)cc(OC)c1OC	96.6%	95.9%	98.3%	97.3%	101%	80%	92.9%	105%	102%	103%	105%	91.7%	91.5%	93.3%	101%	100%	100%	100%	103%	98.1%
COC[C@@]1(C)CC[C@]2(C)CC[C@]3(C)C(=CC[C@@H]4[C@@]5(C)CCCNC(C)(C)[C@@H]5CC[C@]43C)C2C1 (stereo not given in full)	75.4%	81.3%	89.4%	83.9%	29.8%	73%	76.7%	55.7%	59.1%	22%	73.6%	6.79% (active)	56.7%	77.7%	72.2%	77.1%	3.52% (active)	62.7%	60%	50.1%
COc1ccc(-c2nc(SCC(C)C)nc(N/N=C\c3cccc([N+](=O)[O-])c3)c2C#N)cc1	46.4%	38%	38.3%	31.3%	14.1%	16.2%	59.4%	24.8%	4.44% (active)	85.8%	70.5%	57.1%	48.1%	30.5%	18.1%	43.6%	52.7%	8.02% (active)	89%	76.9%
CCOC(=O)c1c(NC(=O)c2ccc(F)cc2F)sc2c1CCC(=O)C2	103%	107%	102%	104%	102%	107%	51.6%	92.8%	100%	109%	94.9%	86.7%	118%	97.2%	117%	91.9%	95.1%	79.3%	102%	111%
O=C(Nc1ccc(-c2nc(-c3cccc(O)c3)c(-c3ccnc(Br)c3)[nH]2)cc1)c1ccccc1	10.5%	51.4%	37.3%	2.99% (active)	11.1%	6.58% (active)	11.3%	25.9%	-10.2% (active)	21%	35.5%	1.18% (active)	16.9%	30.2%	-37.1% (active)	29.2%	-56.4% (active)	16.6%	45.8%	22.6%
CCOP(=O)(OCC)OC[C@]12CCC(C)(C)C[C@H]1C1=CC[C@@H]3[C@@]4(C)C/C(=C\c5cccnc5)[C@H](OP(=O)(OCC)OCC)C(C)(C)[C@@H]4CC[C@@]3(C)[C@]1(C)CC2	18.3%	34.2%	61.1%	36.8%	10.8%	-1.51% (active)	19.8%	16.3%	36.2%	-5.36% (active)	30.7%	9.94% (active)	19.5%	44.8%	58%	46.1%	26.7%	37%	23.7%	34.6%
